Source: PubChem BioAssay (NCATS)
Values joined by “and” are separate entries in the source; they are usually repeats but may differ in a detail not shown here. Equal values may be shown once. Records with an inconclusive call do not appear. Active and inactive are the calls of the source. Calls follow the shape of the dose curve; as a rule, active = well fitted inhibition curve with a large enough effect; inconclusive = small, poorly fitted or top-dose-only effect; inactive = no such curve, though single readings can be large or run the other way.

experiment: qHTS for Inhibitors of the Aldehyde Dehydrogenase Family (ALDH1A2, ALDH1A3, ALDH2, ALDH3A1) (AID 2061307); conditions: ALDH inhibition qHTS; series mostly up to 50.3 µM; activity change, negative = inhibition: at the top concentration; also: nearly all actives have a fitted effect of over 50% in size; as to Potency: test system not described further here
% is scaled to controls: 0 for no effect and ±100 for the full control effect; potency is read from the fitted curve at half-maximal effect.

Activity change, negative = inhibition, inactive:
COc1cccc(N2CCN(C(=O)c3ccc4c(c3)N(C)C3CCCCCN3C4=O)CC2)c1 (centres undefined) -29.9% [at 34.4 µM]
COc1ccc(NC(=O)c2cc(C3CC3)nc3c2c(C)nn3-c2ccccc2)cc1OC -64.4% [at 34.4 µM]
Cc1nc(-c2ccc(Cl)s2)sc1C(=O)Nc1ccc(C(N)=O)c(F)c1 -63.1% [at 34.4 µM]
CCN1CCN(C(=S)c2ccc([N+](=O)[O-])cc2)CC1 -3.34%
Cc1ccn2c(=O)c(C(=O)NC(C)c3ccccc3)c(O)nc2c1 (centres undefined) -34.8% [at 34.4 µM]
CN(C)CCCN1c2ccc([N+](=O)[O-])cc2CCc2cc([N+](=O)[O-])ccc21 -85.5%
O=C(Nc1ccccc1C(=O)Nc1cccc(C(F)(F)F)c1)c1ccc(Cl)cc1 18.7%
O=[N+]([O-])c1cccnc1S(=O)(=O)c1ccccc1 -30.2%
CCOc1ccc(-c2nc3scc(-c4ccc(OC)cc4)c3c(=O)[nH]2)cc1OC -18.5% [at 34.4 µM]
Cn1cc2c(=O)n(-c3ccccc3)c(SCc3cccc(F)c3)nc2n1 -0.291% [at 34.4 µM]
N#Cc1cccc(-c2ccc3nc(-c4ccccc4)cn3c2)c1 -1.96% [at 34.4 µM]
Cc1csc2c1c(=O)n(O)c(=O)n2Cc1ccccc1 -27.1%
COc1ccc2nc(-c3cnn(Cc4ccccc4)c3)sc2c1 -13%
Cc1ccccc1C(=O)n1ccc2cc(-c3cccc(NC(=O)Cc4ccccc4)n3)cnc21 -20.7%
Cc1ccc2c(CC(=O)Nc3c(C(=O)c4ccc(F)cc4)oc4ccccc34)coc2c1C -18.1% [at 34.4 µM]
OCCNc1nc(Nc2ccccc2O)nc(N2CCCC2)n1 -7.77%

Potency, active:
Cc1ccc(-c2ccccc2)n1-c1ccccc1C(=O)O 15.9 µM
O=C(CSc1n[nH]c2nc3ccccc3n12)Nc1cc(C(F)(F)F)ccc1Cl 15.8 µM
CSc1ncc(CNc2cc([N+](=O)[O-])ccc2C)c(N)n1 17.8 µM
CN1CCN(c2ccc3ncc(Nc4ccc(Cl)c(C(F)(F)F)c4)n3n2)CC1 28.2 µM
Cc1ccc(C)n1-c1sccc1C#N 7.12 µM
O=C(Nc1ccnc(Cc2ccccc2)c1)c1ccc(-c2cccc([N+](=O)[O-])c2)o1 2.01 µM
COc1cc(O)c(C(CC(=O)N2CC(C)CC(C)C2)c2ccc(C(N)=O)cc2)c(OC)c1 (centres undefined) 0.282 µM
Cc1ccc(NC(=O)Nc2cc3c(cc2N2CCCCC2)n(C)c(=O)n3C)cc1Cl 3.55 µM and 798 nM
